# Laboratory results from PubChem BioAssay (NCATS).
# Inconclusive results are not listed. Activity calls are given as the source filed them.
# Experiment: qHTS for identification of novel therapeutic agents for treatment of microphthalmiaassociated transcription factor (MiT) renal cell carcinoma (RCC) (AID 1963991)
# Settings: TFE3-RCC UOK109 viability, CellTiter-Glo, 48 h; active = Z-AUC below -0.8 in all three lines
# In short: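 Three TFE3-fusion RCC lines (UOK109, UOK124, UOK145), 500 cells/well in complete medium, were treated with MIPE 4.0 compounds for 48 hours at 37 C. Viability was by CellTiter-Glo luminescence, normalized to DMSO (100%) and empty wells (0%); curves fitted over 11 concentrations.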
# Potency is read from the fitted curve at half-maximal effect.
row,SMILES,Potency
1,FC(F)(F)c1ccc(C=Cc2nc(COc3ccc(CCCCn4ccnn4)cc3)co2)cc1,0.00296 µM (active)
2,CO[C@H]1/C=C\O[C@@]2(C)Oc3c(C)c(O)c4c(O)c(c(C=NN5CCN(C6CCCC6)CC5)c(O)c4c3C2=O)NC(=O)C(C)=CC=C[C@H](C)[C@H](O)[C@@H](C)[C@@H](O)[C@@H](C)[C@H](OC(C)=O)[C@H]1C,0.105 µM (active)
3,C[C@@H]1O[C@@H](O[C@H]2CC[C@@]3(C)[C@H](CC[C@@H]4[C@H]3C[C@@H](O)[C@]3(C)[C@@H](C5=CC(=O)OC5)CC[C@]43O)C2)C[C@H](O)[C@@H]1O[C@H]1C[C@H](O)[C@H](O[C@H]2C[C@H](O)[C@@H](O)[C@@H](C)O2)[C@H](C)O1 (stereo in doubt),0.215 µM (active)
4,CC[C@]1(O)C[C@H]2CN(CCC3=c4ccccc4=N[C]3[C@@](C(=O)OC)(c3cc4c(cc3OC)N(C)[C@H]3[C@@](O)(C(N)=O)[C@H](O)[C@]5(CC)C=CCN6CC[C@]43[C@@H]65)C2)C1,0.332 µM (active)

# Same assay, conditions: TFE3-RCC UOK109 viability, CellTiter-Glo, 48 h; measured here: UOK109 Z-AUC; stronger effect = lower value
row,SMILES,z-score
1,CC(=O)OCC(=O)[C@@]12OC(C)(C)O[C@H]1C[C@H]1[C@@H]3C[C@H](F)C4=CC(=O)C=C[C@]4(C)[C@@]3(F)[C@@H](O)C[C@@]12C,0.123
2,CC(C)=CCCC(C)=CCCC(C)=CCCC(C)=CCCC(C)=CCCC(C)=CCCC(C)=CCCC(C)=CCCC(C)=CCO,0.865
3,CN(CC=CC#CC(C)(C)C)Cc1cccc2ccccc12,0.358
4,CC=C1C2C=C(C)CC1(N)c1ccc(=O)[nH]c1C2 (stereo unspecified),0.936
5,O=c1[nH]c(=O)n([C@H]2C[C@@H](O)[C@@H](CO)O2)cc1I,0.108
6,COc1cc2c(cc1OC)[C@@H]1Cc3ccc(OC)c(OC)c3CN1CC2,0.652
7,CO[C@H]1C=CO[C@@]2(C)Oc3c(C)c(O)c4c(O)c(c(C=NN5CCN(C)CC5)c(O)c4c3C2=O)NC(=O)C(C)=CC=C[C@H](C)[C@H](O)[C@@H](C)[C@@H](O)[C@@H](C)[C@H](OC(C)=O)[C@H]1C,2.16
8,COc1cc(CNC(=O)CCCCC=CC(C)C)ccc1O,0.273
9,FC(F)(F)c1ccc(C=Cc2nc(COc3ccc(CCCCn4ccnn4)cc3)co2)cc1,-2.19
10,C[C@]12C=CC(=O)C=C1CC[C@@H]1[C@@H]2[C@@H](O)C[C@@]2(C)[C@@H]1CC[C@]2(O)C(=O)CO,0.748
11,O=C(O)C1=CO[C@@H](O[C@@H]2O[C@H](CO)[C@H](O)[C@H](O)[C@H]2O)[C@@H]2C(CO)=CC[C@H]12,0.598
12,CCNC(=O)CCCC=CC[C@@H]1[C@H](C=CC(O)CCc2ccccc2)[C@@H](O)C[C@@H]1O (stereo partly specified),1.02
13,CO[C@H]1/C=C\O[C@@]2(C)Oc3c(C)c(O)c4c(O)c(c(C=NN5CCN(C6CCCC6)CC5)c(O)c4c3C2=O)NC(=O)C(C)=CC=C[C@H](C)[C@H](O)[C@@H](C)[C@@H](O)[C@@H](C)[C@H](OC(C)=O)[C@H]1C,-1.72
14,N=C1SC(=Cc2ccc(-c3ccc4c(c3)C(=O)NC4=O)o2)C(=O)N1c1ccc(Br)cc1,0.374
15,CC[C@H]1OC(=O)[C@H](C)[C@@H](O[C@H]2C[C@@](C)(OC)[C@@H](O)[C@H](C)O2)[C@H](C)[C@@H](O[C@@H]2O[C@H](C)C[C@H](N(C)C)[C@H]2O)[C@](C)(O)C[C@H](C)C(=NOCOCCOC)[C@H](C)[C@@H](O)[C@]1(C)O,1.24
16,CC(C)c1onc(-c2c(Cl)cccc2Cl)c1COc1ccc(C=Cc2cccc(C(=O)O)c2)c(Cl)c1,0.965

row,SMILES,z-score
1,CC(=O)OCC(=O)[C@@]1(O)CC[C@H]2[C@@H]3CCC4=CC(=O)C=C[C@]4(C)[C@@H]3[C@@H](O)C[C@@]21C,0.953
2,O=C(O)C1=NC(C(=O)O)CC(C=CN2c3cc(O)c(OC4OC(CO)C(O)C(O)C4O)cc3CC2C(=O)O)=C1 (stereo unspecified),1.58
3,CCCCC[C@H](O)C=C[C@H]1[C@H](O)CC(=O)[C@H]1CCCCCCC(=O)O,1.1
4,CN[C@H]1[C@@H](O[C@@H]2[C@H](O[C@@H]3[C@@H](O)[C@@H](O)[C@@H](N=C(N)N)[C@@H](O)[C@@H]3N=C(N)N)O[C@H](C)[C@@]2(O)C=O)O[C@@H](CO)[C@@H](O)[C@H]1O,2.74
5,COc1ccc2c(c1)CC[C@H]1[C@@H]2CC[C@]2(C)[C@@H](NCCCCCCN3C(=O)C=CC3=O)CC[C@H]12,1.13
6,C[C@@H]1O[C@@H](O[C@H]2CC[C@@]3(C)[C@H](CC[C@@H]4[C@H]3C[C@@H](O)[C@]3(C)[C@@H](C5=CC(=O)OC5)CC[C@]43O)C2)C[C@H](O)[C@@H]1O[C@H]1C[C@H](O)[C@H](O[C@H]2C[C@H](O)[C@@H](O)[C@@H](C)O2)[C@H](C)O1 (stereo in doubt),-2.46
7,CC[C@H](C)C(=O)O[C@H]1C[C@H](O)C=C2C=C[C@H](C)[C@H](CC[C@@H](O)C[C@@H](O)CC(=O)O)[C@H]21,0.594
8,CC[C@]1(O)C[C@H]2CN(CCC3=c4ccccc4=N[C]3[C@@](C(=O)OC)(c3cc4c(cc3OC)N(C)[C@H]3[C@@](O)(C(N)=O)[C@H](O)[C@]5(CC)C=CCN6CC[C@]43[C@@H]65)C2)C1,-0.8
9,CCC=CC[C@H]1C(=O)CC[C@@H]1CC(=O)OC,-0.107
10,CN[C@@H]1[C@@H](O)[C@@H](O[C@@H]2[C@@H](O)[C@H](O[C@H]3O[C@H](CN)[C@@H](O)[C@H](O)[C@@H]3O)[C@@H](N)C[C@@H]2NC(=O)[C@@H](O)CN)OC[C@]1(C)O,2.18
11,CO[C@H]1O[C@@H]2O[C@@]3(C)CC[C@@H]4[C@@H](C)CC[C@@H]([C@H]1C)[C@@]24OO3,1.01
12,CC1(C)[C@H]2CC[C@]3(C)[C@@H](C(=O)C=C4[C@@H]5C[C@@](C)(C(=O)O)CC[C@]5(C)CC[C@]43C)[C@@]2(C)CC[C@@H]1O,0.727
13,CCNC(=O)[C@H]1O[C@@H](n2cnc3c(N)nc(NCCc4ccc(CCC(=O)O)cc4)nc32)[C@H](O)[C@H]1O,0.882
14,CCOC(=O)[C@H]1O[C@H]1C(=O)N[C@@H](CC(C)C)C(=O)NCCC(C)C,0.719
15,CCN1C[C@H](C)n2c(c(O)c3c(=O)n(Cc4ccc(F)c(Cl)c4)nc(C(=O)NC)c32)C1=O,0.808
16,CC1(C)OC2CC3C4CC(F)C5=CC(=O)C=CC5(C)C4C(O)CC3(C)[C@]2(C(=O)CO)O1 (stereo partly specified),0.56
